According to PubChem BioAssay:
Inconclusive results are not listed. For some assays here: Results with a measured potency or affinity are listed apart. The source made the active and inactive calls. Unless noted, no rule for the calls is given here.

What was measured:
[1] = antimalarial activity against Dd2 strain (AID 2302;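 active = growth inhibition above 50% at the single 2 µM test dose, taken to imply half-maximal potency below 2 µM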;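 also: 0% = DMSO untreated growth and 100% = chloroquine plus artemisinin killed control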); conditions: P. falciparum Dd2 in RBCs, LDH growth readout, 72 h; at 2 µM; active compounds read high
[2] = HepG2 cytotoxicity, primary screen, cytotoxicity control for P. falciparum antimalarial project, cell-based, ATP luminescence (AID 2303;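 active = inhibition above 50%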;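 also: 0% = DMSO wells and 100% = digitonin-killed cells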); conditions: HepG2 viability, 24-48 h, at 10 µM, active compounds read high
[3] = biological target: L-lactate dehydrogenase (Plasmodium falciparum (isolate CDC / Honduras)) (UniProt Q27743); assay: PfLDH activity inhibition – cell lysate, 3D7 strain, counter-screen for P. falciparum growth inhibition project (AID 2304);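 also: 0% = vehicle and 100% = reference inhibitor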; conditions: P. falciparum 3D7 crude extract, LDH APAD/NBT absorbance; at 2 µM; active compounds read high
[4] = inhibition of 3D7 malaria parasite growth – strain 3D7 (AID 2306);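 also: 0% = DMSO wells and 100% = chloroquine plus artemisinin control wells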; conditions: P. falciparum 3D7 erythrocytic growth, LDH absorbance, 72 h; at 2 µM; active compounds read high
[5] = biological target: Plasmodium falciparum protein kinase 6 (PK6, PF3D7_1337100) (UniProt Q8IDW1); assay: PfPK6 kinase inhibitors, biochemical, TCAMS library (AID 1159586); conditions: recombinant PfPK6, Kinase-Glo ATP depletion luminescence
[6] = biological target: Protein kinase 7 (PK7), Plasmodium falciparum 3D7 (PF3D7_0213400) (UniProt Q7YTF7); assay: inhibition of Plasmodium PK7 catalytic activity – biochemical, TCAMS antimalarial set, Kinase-Glo luminescence (AID 1159587); conditions: recombinant PfPK7, Kinase-Glo ATP depletion luminescence
[7] = biological target: Calcium-dependent protein kinase 4 (Plasmodium falciparum (isolate 3D7)) (UniProt Q8IBS5); assay: PfCDPK4 kinase inhibitors, biochemical, TCAMS library (AID 1159588; cut-off not given, nearly all actives have IC50 up to about 0.91 µM); conditions: recombinant PfCDPK4, Kinase-Glo ATP depletion luminescence
[8] = biological target: Calcium-dependent protein kinase 1 (Plasmodium falciparum (isolate 3D7)) (UniProt P62344); assay: PfCDPK1 kinase inhibitors, biochemical, TCAMS library (AID 1159585; cut-off not given, nearly all actives have IC50 up to about 0.98 µM;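 also: inhibitors leave more ATP so luminescence rises with inhibition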); conditions: recombinant PfCDPK1, Kinase-Glo ATP depletion luminescence
[9] = growth inhibition of DIPG glioma cells, dose response, cell-based, SU-DIPG-XIII, MIPE4.0, CellTiter-Glo, qHTS (AID 1347061; cut-off not given, nearly all actives have AC50 up to about 37 µM;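 also: cells exposed to compound for 48 hours before readout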); conditions: SU-DIPG-XIII viability, CellTiter-Glo ATP luminescence
[10] = growth inhibition of DIPG glioma cells, dose response, cell-based, JHH-DIPG-1, MIPE4.0, CellTiter-Glo, qHTS (AID 1347062; cut-off not given, nearly all actives have AC50 up to about 27 µM;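 also: cells exposed to compound for two days before readout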); conditions: JHH-DIPG-1 viability, CellTiter-Glo ATP luminescence
[11] = growth inhibition of DIPG glioma cells, dose response, cell-based, SU-DIPG-IV, MIPE4.0, CellTiter-Glo, qHTS (AID 1347063; cut-off not given, nearly all actives have AC50 up to about 30 µM;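 also: compound exposure lasted 48 hours before the viability readout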); conditions: SU-DIPG-IV viability, CellTiter-Glo ATP luminescence
[12] = growth inhibition of DIPG glioma cells, dose response, cell-based, SU-DIPG-XIII, MIPE5.0, CellTiter-Glo, qHTS (AID 1347064; cut-off not given, nearly all actives have AC50 up to about 23 µM;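 also: cells exposed to compound for 48 hours before the viability read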); conditions: SU-DIPG-XIII viability, CellTiter-Glo ATP luminescence
[13] = SU-DIPG-XXV glioma cell viability, MIPE5.0 library, qHTS (AID 1347068; cut-off not given, nearly all actives have IC50 up to about 30 µM;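 also: cells exposed to compound for 48 hours before viability readout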)

Sequence of Plasmodium falciparum protein kinase 6 (PK6, PF3D7_1337100) (Q8IDW1 1-305): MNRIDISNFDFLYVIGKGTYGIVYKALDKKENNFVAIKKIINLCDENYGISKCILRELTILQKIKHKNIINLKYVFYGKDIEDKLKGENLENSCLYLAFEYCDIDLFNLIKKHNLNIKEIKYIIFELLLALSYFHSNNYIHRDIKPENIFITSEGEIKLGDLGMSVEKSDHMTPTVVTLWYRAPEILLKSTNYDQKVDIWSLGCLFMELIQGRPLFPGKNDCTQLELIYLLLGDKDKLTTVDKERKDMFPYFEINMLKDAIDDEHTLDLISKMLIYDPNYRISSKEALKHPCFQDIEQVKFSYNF
Sequence of Calcium-dependent protein kinase 4 (Plasmodium falciparum (isolate 3D7)) (Q8IBS5 whole entry, looked up): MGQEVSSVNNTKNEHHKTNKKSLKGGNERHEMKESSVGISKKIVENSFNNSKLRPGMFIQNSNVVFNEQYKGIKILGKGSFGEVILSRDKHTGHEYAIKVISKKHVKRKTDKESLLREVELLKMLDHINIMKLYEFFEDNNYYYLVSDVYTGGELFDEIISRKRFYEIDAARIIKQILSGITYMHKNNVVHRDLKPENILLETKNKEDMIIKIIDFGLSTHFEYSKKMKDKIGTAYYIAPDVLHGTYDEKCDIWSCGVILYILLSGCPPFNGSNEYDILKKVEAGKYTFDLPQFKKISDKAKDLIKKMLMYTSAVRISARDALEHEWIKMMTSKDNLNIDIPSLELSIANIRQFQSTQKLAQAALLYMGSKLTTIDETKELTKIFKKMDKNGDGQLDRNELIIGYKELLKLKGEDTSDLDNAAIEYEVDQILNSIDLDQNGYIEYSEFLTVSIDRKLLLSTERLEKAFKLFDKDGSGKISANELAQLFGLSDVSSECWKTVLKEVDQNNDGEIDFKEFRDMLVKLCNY
Sequence of Calcium-dependent protein kinase 1 (Plasmodium falciparum (isolate 3D7)) (P62344 whole entry, looked up): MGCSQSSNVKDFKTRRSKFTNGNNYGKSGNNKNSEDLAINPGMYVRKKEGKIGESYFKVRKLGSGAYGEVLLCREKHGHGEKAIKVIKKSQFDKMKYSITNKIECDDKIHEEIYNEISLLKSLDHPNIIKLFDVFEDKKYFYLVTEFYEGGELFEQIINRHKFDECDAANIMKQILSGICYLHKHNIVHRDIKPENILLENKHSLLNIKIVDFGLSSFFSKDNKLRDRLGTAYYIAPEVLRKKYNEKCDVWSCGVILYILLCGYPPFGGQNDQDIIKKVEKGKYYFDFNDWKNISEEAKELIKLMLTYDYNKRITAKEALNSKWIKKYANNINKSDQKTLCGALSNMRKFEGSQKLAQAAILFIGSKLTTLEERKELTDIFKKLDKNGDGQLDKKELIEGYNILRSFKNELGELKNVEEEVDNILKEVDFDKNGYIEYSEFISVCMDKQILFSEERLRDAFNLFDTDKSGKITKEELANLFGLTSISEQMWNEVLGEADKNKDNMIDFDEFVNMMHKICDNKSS
Sequence of Protein kinase 7 (PK7), Plasmodium falciparum 3D7 (PF3D7_0213400) (Q7YTF7 1-343): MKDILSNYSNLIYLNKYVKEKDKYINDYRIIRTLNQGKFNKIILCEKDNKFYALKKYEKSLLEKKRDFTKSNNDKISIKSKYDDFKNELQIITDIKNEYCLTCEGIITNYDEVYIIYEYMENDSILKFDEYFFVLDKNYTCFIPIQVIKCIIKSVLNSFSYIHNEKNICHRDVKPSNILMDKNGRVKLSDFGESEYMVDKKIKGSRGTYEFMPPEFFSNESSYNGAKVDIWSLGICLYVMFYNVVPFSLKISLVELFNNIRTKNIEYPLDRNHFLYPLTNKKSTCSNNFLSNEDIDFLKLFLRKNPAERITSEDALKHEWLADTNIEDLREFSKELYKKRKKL
Sequence of L-lactate dehydrogenase (Plasmodium falciparum (isolate CDC / Honduras)) (Q27743 whole entry, looked up): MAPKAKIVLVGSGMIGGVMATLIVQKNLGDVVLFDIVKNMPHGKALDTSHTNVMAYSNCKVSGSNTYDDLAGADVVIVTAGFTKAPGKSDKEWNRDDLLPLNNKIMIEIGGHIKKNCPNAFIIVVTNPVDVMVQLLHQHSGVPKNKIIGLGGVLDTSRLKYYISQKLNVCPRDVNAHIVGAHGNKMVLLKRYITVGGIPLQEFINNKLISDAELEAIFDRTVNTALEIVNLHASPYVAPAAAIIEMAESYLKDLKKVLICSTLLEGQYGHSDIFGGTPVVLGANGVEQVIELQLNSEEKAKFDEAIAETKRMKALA

COc1ccc(C(=O)NCC(C)(C)c2nc(-c3ccc(Cl)c(O)c3)c(-c3ccncc3)[nH]2)cc1OCCN(C(C)C)C(C)C
active: growth inhibition [1] 96% | inhibition [2] 62% | growth inhibition [4] 102%
inactive: inhibition [3] 4% | outcome [5] | outcome [6] | outcome [7]

CC(=O)Nc1nc(C)c(-c2csc(Nc3ccc(Cl)cc3)n2)s1
active: growth inhibition [1] 93% | growth inhibition [4] 96%
inactive: inhibition [2] 14% | inhibition [3] 0% | outcome [8] | outcome [6] | outcome [7]

O=C(Cc1ccc(Nc2nccc(Nc3cccc4[nH]ncc34)n2)cc1)Nc1ccc(C(F)(F)F)cc1
inactive: inhibition [2] 12% | inhibition [3] -6% | outcome [8] | outcome [6] | outcome [7]
active: growth inhibition [1] 69% | growth inhibition [4] 100%

Nc1ncc(-c2cccc(F)c2)cc1-c1nc2ccc(F)cc2[nH]1
inactive: inhibition [3] -3% | outcome [8] | outcome [6] | outcome [7]
active: growth inhibition [1] 88% | inhibition [2] 54% | growth inhibition [4] 100%

Oc1cc(-c2nc(-c3ccccc3)[nH]c2-c2ccncc2)ccc1Cl
active: growth inhibition [1] 91% | inhibition [2] 64% | growth inhibition [4] 96% | AC50 [9] 16.6 µM | AC50 [10] 13.2 µM | AC50 [11] 2.35 µM | AC50 [12] 9.34 µM | IC50 [13] 23.5 µM
inactive: inhibition [3] -6% | outcome [5] | outcome [6] | outcome [7]

N#Cc1cnc(Nc2ccc(Oc3ccccc3)cc2)nc1Nc1cccc(S(N)(=O)=O)c1
inactive: inhibition [3] 3% | outcome [8] | outcome [6] | outcome [7]
active: growth inhibition [1] 86% | inhibition [2] 74% | growth inhibition [4] 96%

Cc1ccc(S(=O)(=O)Nc2ccc(Nc3nccc(Nc4cccc5[nH]ncc45)n3)cc2)cc1
active: inhibition [2] 57% | growth inhibition [4] 90%
inactive: growth inhibition [1] 5% | inhibition [3] 6% | outcome [8] | outcome [6] | outcome [7]

CCNC(=O)Nc1ccc(-c2cnc(N)c(-c3nc4ccc(OC)cc4[nH]3)c2)cc1
inactive: growth inhibition [1] 43% | inhibition [3] 1% | outcome [5] | outcome [6] | outcome [7]
active: inhibition [2] 51% | growth inhibition [4] 100%

CN(c1ccc(NC(=O)Nc2cccc(Cl)c2)cc1)c1ccnc(N)n1
inactive: growth inhibition [1] 40% | inhibition [3] -1% | outcome [8] | outcome [6] | outcome [7]
active: inhibition [2] 75% | growth inhibition [4] 100%

NS(=O)(=O)c1cccc(Nc2nccc(-c3cnn4ncccc34)n2)c1
inactive: inhibition [2] 39% | inhibition [3] 0% | outcome [8] | outcome [6] | outcome [7]
active: growth inhibition [1] 89% | growth inhibition [4] 89%

CCN(CC)CCCNc1nccc(N(C)c2ccc(NC(=O)Nc3cc(C(F)(F)F)ccc3F)cc2)n1
active: inhibition [2] 96% | growth inhibition [4] 94%
inactive: growth inhibition [1] 19% | inhibition [3] -6% | outcome [8] | outcome [6] | outcome [7]

Cn1cnc2c(Nc3ccncc3)nc(-c3ccc4c(c3)OCO4)nc21
active: growth inhibition [4] 96%
inactive: growth inhibition [1] 2% | inhibition [2] 19% | inhibition [3] -1% | outcome [8] | outcome [6] | outcome [7]

CS(=O)(=O)Cc1cccc(Nc2ncc(Cl)c(Nc3cccnc3C(N)=O)n2)c1
inactive: inhibition [3] -3% | outcome [8] | outcome [6] | outcome [7]
active: growth inhibition [1] 97% | inhibition [2] 56% | growth inhibition [4] 96%

c1ccc(Oc2ccc(Nc3ccnc4cc(-c5ccc(CNCCN6CCOCC6)o5)ccc34)cc2)cc1
inactive: inhibition [2] 20% | inhibition [3] -3% | outcome [5] | outcome [6] | outcome [7]
active: growth inhibition [1] 99% | growth inhibition [4] 99%

N=C(N)c1ccc(Nc2nc(Nc3ccc(-c4ccccc4)cc3)ncc2[N+](=O)[O-])cc1
active: growth inhibition [4] 99%
inactive: growth inhibition [1] 35% | inhibition [2] 11% | inhibition [3] -3% | outcome [8] | outcome [6] | outcome [7]

CCN(CC)CCNc1nccc(N(C)c2ccc(NC(=O)Nc3cc(C(F)(F)F)ccc3F)cc2)n1
inactive: growth inhibition [1] 25% | inhibition [3] 1% | outcome [8] | outcome [6] | outcome [7]
active: inhibition [2] 74% | growth inhibition [4] 97%

CCNC(=O)Nc1ccc(N(C)c2ccnc(Nc3ccc(CS(C)(=O)=O)cc3)n2)cc1
active: growth inhibition [1] 99% | growth inhibition [4] 101%
inactive: inhibition [2] -5% | inhibition [3] 2% | outcome [8] | outcome [6] | outcome [7]

CC(C)(CN)c1nc(-c2ccc(Cl)c(O)c2)c(-c2ccncc2)[nH]1
inactive: inhibition [2] 34% | inhibition [3] 0% | outcome [5] | outcome [6] | outcome [7]
active: growth inhibition [1] 98% | growth inhibition [4] 97%

CN(c1ccc2c(c1)nc(NCc1ccc(F)cc1)n2C)c1ccnc(Nc2ccc(CS(C)(=O)=O)cc2)n1
inactive: inhibition [2] 48% | inhibition [3] 7% | outcome [8] | outcome [6] | outcome [7]
active: growth inhibition [1] 79% | growth inhibition [4] 97%

CS(=O)(=O)Nc1cccc(-c2cnc3[nH]cc(-c4cccc(CN)c4)c3c2)c1
active: growth inhibition [1] 82% | growth inhibition [4] 96%
inactive: inhibition [2] 25% | inhibition [3] -2% | outcome [5] | outcome [6] | outcome [7]

O=C(O)c1cccnc1Sc1ccc(Cl)cc1
inactive: growth inhibition [1] 4% | inhibition [2] 5% | inhibition [3] 3% | outcome [8] | outcome [6] | outcome [7]
active: growth inhibition [4] 100%

CN(C)CC(O)COc1ccc(Nc2ncc([N+](=O)[O-])c(Nc3ccccc3O)n2)cc1 (stereo not drawn)
active: growth inhibition [4] 100%
inactive: growth inhibition [1] 20% | inhibition [2] 47% | inhibition [3] -4% | outcome [8] | outcome [6] | outcome [7]

CN(c1ccc(NC(=O)Nc2cc(C(C)(C)C)on2)cc1)c1ccnc(NCCN2CCOCC2)n1
inactive: growth inhibition [1] 18% | inhibition [3] -5% | outcome [8] | outcome [6] | outcome [7]
active: inhibition [2] 51% | growth inhibition [4] 95%

Cc1cc(Nc2nc(Nc3cccc(Cl)c3)nc3ccccc23)n[nH]1
active: growth inhibition [1] 95% | growth inhibition [4] 103%
inactive: inhibition [2] 9% | inhibition [3] -2% | outcome [8] | outcome [6] | outcome [7]

CN(c1ccc2c(c1)nc(NCc1ccccc1)n2C)c1ccnc(Nc2ccc(CS(C)(=O)=O)cc2)n1
inactive: inhibition [3] 4% | outcome [8] | outcome [6] | outcome [7]
active: growth inhibition [1] 69% | inhibition [2] 61% | growth inhibition [4] 94%

COc1ccc2nc(-c3cc(-c4ccc(NC(C)=O)cc4)cnc3N)[nH]c2c1
active: growth inhibition [1] 73% | inhibition [2] 55% | growth inhibition [4] 93%
inactive: inhibition [3] -1% | outcome [5] | outcome [6] | outcome [7]

CCn1c(-c2nc(-c3ccnc(N4CCN(C)CC4)c3)cnc2N)nc2cc(S(C)(=O)=O)ccc21
inactive: inhibition [2] 44% | inhibition [3] -1% | outcome [5] | outcome [6] | outcome [7]
active: growth inhibition [1] 76% | growth inhibition [4] 101%

c1cncc(Oc2ccc(Nc3ccnc4cc(-c5cccc(CNCCN6CCOCC6)c5)ccc34)cc2)c1
active: growth inhibition [1] 99% | growth inhibition [4] 101%
inactive: inhibition [2] 14% | inhibition [3] 4% | outcome [5] | outcome [6] | outcome [7]

N=C(N)c1ccc(Nc2nccc(Nc3nc(-c4ccccc4)cs3)n2)cc1
active: growth inhibition [1] 75% | growth inhibition [4] 96%
inactive: inhibition [2] 13% | inhibition [3] -8% | outcome [8] | outcome [6] | outcome [7]

CN(C)Cc1ccc(-c2ccc3c(Nc4ccc(Cl)cc4F)ccnc3c2)o1
inactive: inhibition [2] 13% | inhibition [3] -3% | outcome [5] | outcome [6] | outcome [7]
active: growth inhibition [1] 99% | growth inhibition [4] 100%

COc1ccc(-c2cnc3ccc(N4CCCC4)nn23)cc1OC
active: growth inhibition [1] 98% | growth inhibition [4] 98%
inactive: inhibition [2] 40% | inhibition [3] 0% | outcome [5] | outcome [6] | outcome [7]

CN1CCN(Cc2cccc(Nc3nccc(Nc4ccc(Oc5ccccc5)cc4)n3)c2)CC1
active: growth inhibition [1] 80% | growth inhibition [4] 97%
inactive: inhibition [2] 30% | inhibition [3] 2% | outcome [5] | outcome [6] | outcome [7]

CN(C)CCN(C)Cc1nc(-c2ccc3c(Nc4ccc(Oc5ccccc5)cc4)ccnc3c2)cs1
inactive: inhibition [2] 27% | inhibition [3] -3% | outcome [5] | outcome [6] | outcome [7]
active: growth inhibition [1] 100% | growth inhibition [4] 100%

Nc1ncc(-c2cn[nH]c2)cc1-c1nc2ccc(Cl)cc2[nH]1
inactive: inhibition [2] 46% | inhibition [3] -5% | outcome [5] | outcome [6] | outcome [7]
active: growth inhibition [1] 100% | growth inhibition [4] 101%

COc1cc2nccc(Nc3ccc(Oc4ccccc4)cc3)c2cc1OC
active: growth inhibition [1] 99% | growth inhibition [4] 102%
inactive: inhibition [2] 13% | inhibition [3] -1% | outcome [5] | outcome [6] | outcome [7]

CC(C)(CNCc1ccc(F)c(F)c1)c1nc(-c2ccc(Cl)c(O)c2)c(-c2ccncc2)[nH]1
inactive: inhibition [3] 2% | outcome [5] | outcome [6] | outcome [7]
active: growth inhibition [1] 89% | inhibition [2] 74% | growth inhibition [4] 102%

Cc1ccc(Nc2nccc(Nc3ccc4c(c3)nc(Nc3cc(C(C)(C)C)on3)n4C)n2)cc1S(C)(=O)=O
inactive: inhibition [2] 30% | inhibition [3] -5% | outcome [5] | outcome [6] | outcome [7]
active: growth inhibition [1] 99% | growth inhibition [4] 100%

CC(C)(CNC(=O)[C@@H]1CCCCN1)c1nc(-c2ccc(Cl)c(O)c2)c(-c2ccncc2)[nH]1
inactive: inhibition [2] -8% | inhibition [3] -10% | outcome [5] | outcome [6] | outcome [7]
active: growth inhibition [1] 96% | growth inhibition [4] 97%

NCc1ccc(Nc2nccc(Nc3ccc(-c4ccccc4)cc3)n2)cc1
active: growth inhibition [1] 98% | growth inhibition [4] 101%
inactive: inhibition [2] 47% | inhibition [3] -1% | outcome [5] | outcome [6] | outcome [7]
